# This excerpt belongs to a sample that is enriched for the strongest signals.
# B1: MIC1 (Neospora caninum), Q8WRS0 (protein)
# chain: AGAKTYGEASQPSASARSLQGALDTWCQEVFKKLCDDGYSKMCIPANQVVARQGLGRKDQQKLVWRCYDSAAFLAEGDENNVLSCVDDCGVSIPCPGGVDRDNSTHATRHDELSQLIKEGVVRYCSGFQAAANSYCNKRYPGTVARKSKGFGHKEPVKWRCYKPESLLFSVFSECVSNCGTTWSCPGGRLGTATNLDKKHFTDESGILQALTSVPKACPVGLVCLPRDQNPPACLDDNGNVPE
# B2: MIC4-A5 (Toxoplasma gondii), Q9XZH7 (protein)
# chain: SPDFHDEVECVHTGNIGSKAQTIGEVKRASSLSECRARCQAEKECSHYTYNVKSGLCYPKRGKPQFYKYLGDMTGSRTCDTS
# B3: FaeGac (Escherichia coli) (protein)
# chain: WMTGDFNGSVDIGGSITADDYRQKWEWKVGTGLNGFGNVLNDLTNGGTKLTITVTGNKPILLGRTKEAFATPVTGGVDGIPHIAFTDYEGASVVLRKPDGETNKNGLAYFVLPMKNAGGTKVGSVKVNASYAGVLGRGGVTSADGELLSLFADGLSSIFYGGLPRGSELSAGSAAAARTKLFGSLSRDDILGQIQRVNANVTSLVDVAGSYRENMEYTDGNVVSAAYALGIANGQTIEATFNQAVTTSTQWSAPLNVAITYY
# Assays:
# Test in all cases: glycan array binding signal (z-score within array); higher = stronger binding
# Settings in all cases: glycan notation: IUPAC condensed, linker removed
# [1] = target: Gal(b1-3)GalNAc(b1-4)[Neu5Ac(a2-3)]Gal(b1-4)Glc
# How it was run: (§1)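 The Consortium for Functional Glycomics database supplied 3228 glycan arrays, of which those lacking an available protein sequence were dropped. The binding signal, a within-array Z-score, was averaged across arrays of the same protein sequence and across linkers. Negative scores can be read as non-binding.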
# [2] = target: Gal(b1-3)GlcNAc(b1-3)Gal(b1-4)Glc
# How it was run: as §1
# [3] = target: Neu(a2-3)Gal(b1-4)Glc
# How it was run: as §1
# [4] = target: Neu(a2-3)Gal6S(b1-4)[Fuc(a1-3)]GlcN(b1-3)Gal(b1-4)Glc
# How it was run: as §1
# [5] = target: Neu5Ac(a2-3)Gal(b1-4)[Fuc(a1-3)]GlcNAc(b1-3)Gal(b1-4)Glc
# How it was run: as §1
# [6] = target: Neu5Ac(a2-3)Gal(b1-4)[Fuc(a1-3)]GlcNAc6S(b1-3)Gal(b1-4)Glc
# How it was run: as §1
# [7] = target: Neu5Ac(a2-3)Gal6S(b1-4)[Fuc(a1-3)]GlcNAc(b1-3)Gal(b1-4)Glc
# How it was run: as §1
# [8] = target: Neu5Ac(a2-3)Gal6S(b1-4)[Fuc(a1-3)]GlcNAc6S(b1-3)Gal(b1-4)Glc
# How it was run: as §1
# [9] = target: Neu5Ac(a2-8)Neu5Ac(a2-8)Neu5Ac(a2-8)Neu5Ac(a2-8)Neu5Ac(a2-8)Neu5Ac(a2-8)Neu5Ac
# How it was run: as §1
# [10] = target: Neu5Ac(a2-8)Neu5Ac(a2-8)Neu5Ac(a2-8)Neu5Ac(a2-8)Neu5Ac(a2-8)Neu5Ac(a2-8)Neu5Ac(a2-8)Neu5Ac(a2-8)Neu5Ac
# How it was run: as §1
# [11] = target: Neu5Ac(a2-8)Neu5Ac(a2-8)Neu5Ac(a2-8)Neu5Ac(a2-8)Neu5Ac(a2-8)Neu5Ac(a2-8)Neu5Ac(a2-8)Neu5Ac(a2-8)Neu5Ac(a2-8)Neu5Ac(a2-8)Neu5Ac
# How it was run: as §1
# [12] = target: Neu5Ac9Ac(a2-6)Gal(b1-4)GlcNAc
# How it was run: as §1
# [13] = target: Gal(b1-3)GalNAc(b1-4)Gal3S(b1-4)Glc
# How it was run: as §1
# [14] = target: Gal(b1-3)GalNAc(b1-4)[Neu5Gc(a2-3)]Gal(b1-4)Glc
# How it was run: as §1
# [15] = target: Gal(b1-3)[Neu5Ac(a2-6)]GalNAc(b1-4)Gal(b1-4)Glc
# How it was run: as §1
# [16] = target: Gal(b1-4)GlcNAc(b1-2)[Gal(b1-4)GlcNAc(b1-4)]Man(a1-3)[Gal(b1-4)GlcNAc(b1-2)Man(a1-6)]Man(b1-4)GlcNAc(b1-4)GlcNAc
# How it was run: as §1
# [17] = target: Gal(b1-4)GlcNAc(b1-3)Fuc
# How it was run: as §1
# [18] = target: Glc(a1-3)Glc
# How it was run: as §1
# [19] = target: Glc(a1-3)Glc(a1-3)Man(a1-2)Man(a1-2)Man(a1-3)[Man(a1-3)[Man(a1-6)]Man(a1-6)]Man(b1-4)GlcNAc
# How it was run: as §1
# [20] = target: Glc(a1-6)Glc(a1-6)Glc(a1-6)Glc(a1-6)Glc
# How it was run: as §1
# [21] = target: Glc(a1-6)Glc(a1-6)Glc(a1-6)Glc(a1-6)Glc(a1-6)Glc(a1-6)Glc(a1-6)Glc(a1-6)Glc
# How it was run: as §1
# [22] = target: Glc(b1-2)Glc
# How it was run: as §1
# [23] = target: Glc(b1-3)Glc(b1-3)Glc(b1-3)Glc(b1-3)Glc(b1-3)Glc(b1-3)Glc(b1-3)Glc(b1-3)Glc(b1-3)Glc(b1-3)Glc
# How it was run: as §1
# [24] = target: Glc(b1-4)Glc(b1-4)Glc(b1-4)Glc(b1-4)Glc(b1-4)Glc(b1-4)Glc
# How it was run: as §1
# [25] = target: Glc(b1-4)Glc(b1-4)Glc(b1-4)Glc(b1-4)Glc(b1-4)Glc(b1-4)Glc(b1-4)Glc(b1-4)Glc
# How it was run: as §1
# [26] = target: Glc(b1-6)Glc(b1-6)Glc(b1-6)Glc
# How it was run: as §1
# [27] = target: GlcA(b1-3)GlcNAc(b1-4)GlcA(b1-3)GlcNAc(b1-4)GlcA(b1-3)GlcNAc(b1-4)GlcA(b1-3)GlcNAc(b1-4)GlcA(b1-3)GlcNAc(b1-4)GlcA(b1-3)GlcNAc(b1-4)GlcA(b1-3)GlcNAc
# How it was run: as §1
# [28] = target: GlcNAc(a1-4)Gal
# How it was run: as §1
# [29] = target: GlcNAc(b1-2)Man
# How it was run: as §1
# [30] = target: GlcNAc(b1-4)GlcNAc
# How it was run: as §1
# [31] = target: Man(a1-2)Man(a1-2)Man(a1-3)[Man(a1-2)Man(a1-3)[Man(a1-2)Man(a1-6)]Man(a1-6)]Man(b1-4)GlcNAc(b1-4)GlcNAc
# How it was run: as §1
# [32] = target: Man(a1-3)[Man(a1-6)]Man
# How it was run: as §1
# [33] = target: Neu5Ac(a2-3)Gal
# How it was run: as §1
# [34] = target: Neu5Ac(a2-3)Gal(b1-3)GalNAc(b1-4)[Neu5Ac(a2-3)]Gal(b1-4)Glc
# How it was run: as §1
# [35] = target: Neu5Ac(a2-3)Gal(b1-4)[Fuc(a1-3)]GlcNAc(b1-3)Gal
# How it was run: as §1
# [36] = target: Neu5Ac(a2-3)[GalNAc(b1-4)]Gal(b1-3)GalNAc(b1-4)[Neu5Ac(a2-3)]Gal(b1-4)Glc
# How it was run: as §1
# [37] = target: Neu5Ac(a2-3)[GalNAc(b1-4)]Gal(b1-4)Glc
# How it was run: as §1
# [38] = target: Neu5Ac(a2-8)Neu5Ac(a2-3)[Gal(b1-3)GalNAc(b1-4)]Gal(b1-4)Glc
# How it was run: as §1
# [39] = target: Neu5Ac(b2-3)Gal(b1-4)Glc
# How it was run: as §1
# [40] = target: Rha(a1-6)Glc
# How it was run: as §1
# [41] = target: Fuc(a1-3)[Gal(b1-4)]GlcNAc
# How it was run: as §1
# [42] = target: Gal(a1-3)Gal(b1-3)GlcNAc
# How it was run: as §1
# [43] = target: Gal(b1-4)GlcNAc(b1-3)Gal(b1-4)GlcNAc
# How it was run: as §1
# [44] = target: Gal3S6S(b1-4)GlcNAc6S
# How it was run: as §1
# [45] = target: Glc(a1-4)Glc
# How it was run: as §1
# [46] = target: Glc(a1-6)Glc(a1-6)Glc
# How it was run: as §1
# [47] = target: Glc(b1-4)Glc
# How it was run: as §1
# [48] = target: GlcA(b1-3)Gal
# How it was run: as §1
# [49] = target: GlcNAc(a1-3)Gal(b1-4)GlcNAc
# How it was run: as §1
# [50] = target: Man(a1-2)Man(a1-2)Man(a1-6)[Man(a1-3)]Man
# How it was run: as §1
# [51] = target: Man(a1-2)Man(a1-3)[Man(a1-6)]Man(a1-6)[Man(a1-2)Man(a1-3)]Man(b1-4)GlcNAc(b1-4)GlcNAc
# How it was run: as §1
# [52] = target: Neu5Ac(a2-3)Gal(b1-3)[Fuc(a1-4)]GlcNAc
# How it was run: as §1
# [53] = target: Neu5Ac(a2-3)Gal(b1-4)Glc
# How it was run: as §1
# [54] = target: Neu5Ac(a2-3)[GalNAc(b1-4)]Gal(b1-4)GlcNAc
# How it was run: as §1
# [55] = target: Neu5Gc(a2-3)Gal(b1-3)GlcNAc
# How it was run: as §1
binder,measurement,setting,value
B1,glycan array binding signal (z-score),[1],-0.344
same,glycan array binding signal (z-score),[2],-0.441
same,glycan array binding signal (z-score),[3],-0.422
same,glycan array binding signal (z-score),[4],-0.441
same,glycan array binding signal (z-score),[5],-0.359
same,glycan array binding signal (z-score),[6],0.848
same,glycan array binding signal (z-score),[7],6.08
same,glycan array binding signal (z-score),[8],4.92
same,glycan array binding signal (z-score),[9],0.538
same,glycan array binding signal (z-score),[10],-0.166
same,glycan array binding signal (z-score),[11],-0.291
same,glycan array binding signal (z-score),[12],-0.428
B2,glycan array binding signal (z-score),[13],5.56
same,glycan array binding signal (z-score),[1],5.3
same,glycan array binding signal (z-score),[14],4.89
same,glycan array binding signal (z-score),[15],6.12
same,glycan array binding signal (z-score),[16],3.22
same,glycan array binding signal (z-score),[17],-0.248
same,glycan array binding signal (z-score),[18],-0.306
same,glycan array binding signal (z-score),[19],-0.323
same,glycan array binding signal (z-score),[20],-0.323
same,glycan array binding signal (z-score),[21],-0.323
same,glycan array binding signal (z-score),[22],-0.32
same,glycan array binding signal (z-score),[23],-0.323
same,glycan array binding signal (z-score),[24],-0.323
same,glycan array binding signal (z-score),[25],-0.323
same,glycan array binding signal (z-score),[26],-0.323
same,glycan array binding signal (z-score),[27],-0.323
same,glycan array binding signal (z-score),[28],-0.323
same,glycan array binding signal (z-score),[29],-0.323
same,glycan array binding signal (z-score),[30],-0.323
same,glycan array binding signal (z-score),[31],-0.323
same,glycan array binding signal (z-score),[32],-0.323
same,glycan array binding signal (z-score),[33],-0.323
same,glycan array binding signal (z-score),[34],-0.191
same,glycan array binding signal (z-score),[35],-0.323
same,glycan array binding signal (z-score),[36],-0.323
same,glycan array binding signal (z-score),[37],-0.311
same,glycan array binding signal (z-score),[38],6.1
same,glycan array binding signal (z-score),[39],-0.32
same,glycan array binding signal (z-score),[40],-0.322
B3,glycan array binding signal (z-score),[41],-0.598
same,glycan array binding signal (z-score),[42],-0.126
same,glycan array binding signal (z-score),[43],-0.084
same,glycan array binding signal (z-score),[44],1.17
same,glycan array binding signal (z-score),[45],5.96
same,glycan array binding signal (z-score),[46],6.71
same,glycan array binding signal (z-score),[47],4.43
same,glycan array binding signal (z-score),[48],-0.705
same,glycan array binding signal (z-score),[49],0.229
same,glycan array binding signal (z-score),[50],3.1
same,glycan array binding signal (z-score),[51],0.527
same,glycan array binding signal (z-score),[52],0.445
same,glycan array binding signal (z-score),[53],-0.81
same,glycan array binding signal (z-score),[54],-0.863
same,glycan array binding signal (z-score),[55],-0.826
